Several values for one entry are separate records, joined by “and”; a condition that tells them apart may be missing. Identical values can stand only once. About 83,000 compounds went through this panel and 20% of them were active in at least one assay; those are over-represented in the sample as a whole.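 The endpoint reported here, percent growth, reads 100 for growth as untreated, 0 for no net growth and -100 for all cells dead.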 A structure can be active in one record and inactive in another. Activity calls are given as the source filed them. The calls were made as follows: active = growth percent below 10; inactive = the rest.

What all share (experiment): NCI-60 one-dose screen, 48 h (100 = growth as untreated, 0 = no growth, -100 = all killed)
Common to all, as to conditions: 10 µM unless noted

In experiment [1] the test system is NCI-H23 lung.
Experiment [2] relates to NCI-H226 lung.
Experiment [3] concerns NCI-H322M lung.
For experiment [4], the system named is HOP-62 NSCLC.
The test system of experiment [5] is NCI-H460 lung.
The test system of experiment [6] is HOP-92 NSCLC.
The test system of experiment [7] is NCI-H522 lung.
The test system of experiment [8] is A549/ATCC NSCLC.
Experiment [9] concerns 786-0 renal.
Experiment [10] deals with COLO 205 colon.
The test system of experiment [11] is DU-145 prostate.
Experiment [12] has as its system K-562 leukemia.
Experiment [13] deals with MALME-3M melanoma.
The test system of experiment [14] is MDA-MB-231 breast.
Experiment [15] concerns RXF 393 renal.
Experiment [16] deals with SF-268 CNS.
Experiment [17] relates to SF-295 CNS.
Experiment [18] concerns SF-539 CNS.
Experiment [19] has as its system UACC-257 melanoma.
The subject of experiment [20] is M14 melanoma.

As for `O=Nc1ccc(O)cc1`, the growth was 78.9% (inactive) and 94.9% (inactive) in experiment [1]; 95.5% (inactive) and 109% (inactive) in [2]; 104% (inactive) and 97.4% (inactive) in [3]; 101% (inactive) and 97.3% (inactive) in [4]; 109% (inactive) and 96.9% (inactive) in experiment [5]; 90.4% (inactive) and 101% (inactive) in experiment [6]. In addition, the growth in [7] was 87.8% (inactive) and 78.5% (inactive); in [8], 99% (inactive) and 93.9% (inactive); in experiment [9], 98.2% (inactive) and 110% (inactive); in experiment [10], 104% (inactive) and 111% (inactive); in experiment [11] it was 97.1% (inactive) and 114% (inactive); in [12], 109% (inactive) and 98.1% (inactive). The growth in experiment [13] was 107% (inactive) and 135% (inactive); in [14] it was 84.9% (inactive) and 68.5% (inactive); in [15], 99.3% (inactive) and 112% (inactive); in experiment [16], 88.7% (inactive) and 93.4% (inactive); in [17] it was 99.5% (inactive) and 105% (inactive); in experiment [18] it was 90.2% (inactive) and 91.5% (inactive). For the same compound, the growth is 108% (inactive) and 96.8% (inactive) in experiment [19]; 97.8% (inactive) and 102% (inactive) in [20].
Take `N/C(=N\N=C\c1ccc2c(c1)OCO2)N/N=C\c1ccc2c(c1)OCO2`: the growth in experiment [1] was 109% (inactive) and 89% (inactive); in experiment [2], 106% (inactive) and 108% (inactive); in [3] it was 108% (inactive) and 101% (inactive); in [4], 115% (inactive) and 101% (inactive); in experiment [5] it was 104% (inactive) and 69.4% (inactive); in experiment [6], 99.8% (inactive). Moreover, the growth in [7] is 119% (inactive) and 108% (inactive); in experiment [8] it was 107% (inactive) and 108% (inactive); in [9], 103% (inactive) and 88.6% (inactive); in [10], 108% (inactive) and 94.5% (inactive); in experiment [11] it was 110% (inactive) and 83.9% (inactive); in experiment [12] it was 90.1% (inactive). The growth in [13] is 92.7% (inactive); in [14], 107% (inactive) and 90.4% (inactive); in experiment [15], 110% (inactive); in [16], 101% (inactive) and 76.2% (inactive); in [17] it was 114% (inactive) and 121% (inactive); in experiment [18] it was 109% (inactive) and 113% (inactive). Further, the growth was 110% (inactive) and 97% (inactive) in [19]; 100% (inactive) and 59.7% (inactive) in experiment [20].
Regarding `COc1c(/C(C)=N/N=c2sc(C(C)=O)nn2-c2ccc(Cl)cc2)c(Oc2ccccc2)c(OC)c2occc12`, the growth was 89.6% (inactive) and 98% (inactive) in experiment [1]; 98.9% (inactive) and 97.4% (inactive) in [2]; 89.8% (inactive) and 100% (inactive) in experiment [3]; 88.6% (inactive) and 98.3% (inactive) in experiment [4]; 99.2% (inactive) and 103% (inactive) in experiment [5]; 90.9% (inactive) and 93.5% (inactive) in [6]. Also, the growth in experiment [7] is 91.5% (inactive) and 79.8% (inactive); in experiment [8], 108% (inactive) and 102% (inactive); in experiment [9], 102% (inactive); in experiment [10] it was 114% (inactive) and 111% (inactive); in [11] it was 110% (inactive) and 109% (inactive); in experiment [12], 93.9% (inactive) and 101% (inactive). The growth in experiment [13] was 102% (inactive) and 101% (inactive); in [14], 107% (inactive) and 101% (inactive); in [15], 113% (inactive); in experiment [16], 101% (inactive) and 87% (inactive); in [17], 95.8% (inactive) and 105% (inactive); in [18] it was 103% (inactive) and 93.7% (inactive). Moreover, the growth in experiment [19] is 106% (inactive) and 113% (inactive); in experiment [20], 113% (inactive) and 96.2% (inactive).
With `CC1=CCC2CC1C2(C)C` (stereo not given), the growth was 80.7% (inactive) and 93.5% (inactive) in experiment [1]; 101% (inactive) and 97.7% (inactive) in experiment [2]; 92.4% (inactive) and 94.8% (inactive) in [3]; 82.8% (inactive) and 68.9% (inactive) in experiment [4]; 106% (inactive) and 102% (inactive) in experiment [5]; 75.5% (inactive) and 121% (inactive) in experiment [6]. Also, the growth in experiment [7] was 92.9% (inactive) and 39.9% (inactive); in experiment [8] it was 94.3% (inactive) and 83.6% (inactive); in experiment [9], 101% (inactive) and 98.6% (inactive); in [10] it was 89.2% (inactive) and 103% (inactive); in experiment [11] it was 98.6% (inactive) and 112% (inactive); in experiment [12] it was 102% (inactive) and 98.4% (inactive). Moreover, the growth in experiment [13] was 101% (inactive) and 127% (inactive); in experiment [14] it was 95.8% (inactive) and 96.9% (inactive); in experiment [15] it was 102% (inactive) and 71% (inactive); in experiment [16], 115% (inactive) and 94.1% (inactive); in [17] it was 94.2% (inactive) and 106% (inactive); in [18], 102% (inactive). In addition, the growth in experiment [19] was -8.84% (active) and 108% (inactive); in experiment [20] it was 98.3% (inactive) and 90.3% (inactive).

These data come from PubChem BioAssay (NCI).
